# High-throughput results (PubChem)
# Only some compounds are listed: those with a hit (about 12% of all), similar ones and a draw of the others.
# BAZ2B block: BAZ2B (human) inhibition. 4.4% of 360,000 active. Potency, µM (series often up to 114 µM), for inactives: at the top dose activity change, negative = inhibition, actives largely listed as inhibitors. Q9UIF8. AlphaScreen BAZ2B-H3K14Ac peptide displacement; also: potency is read from the fitted curve at half-maximal effect; % is scaled to controls: 0 for no effect and ±100 for the full control effect; nearly all actives have a fitted effect of over 60% in size
#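 Protein-peptide AlphaScreen: BAZ2B 50 nM, b-H3K14Ac 50 nM, 1x PBS pH 7.4 + 0.01% Tween-20. Preincubation 30 min RT; cpd 30 min RT (top 110 uM); beads 20 min RT, light-protected.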
# JMJD2A Tudor: blocks the human JMJD2A Tudor domain. Potency, µM (top dose mostly 114 µM), inactives show at the highest dose activity change, negative = inhibition, usual class: inhibitors. 4.4% of 390,000 active. AlphaScreen JMJD2A-Tudor / H3K4me3 peptide binding. O75164; also: potency is read from the fitted curve at half-maximal effect; % is scaled to controls: 0 for no effect and ±100 for the full control effect; nearly all actives have a fitted effect of over 50% in size
# L3MBTL1 block: inhibitors of human L3MBTL1; Potency, µM (highest dose often 57.1 µM), for the others: at the highest dose activity, negative = inhibition, usual class: inhibitors; 0.66% of 230,000 active; AID 485360; Q9Y468; AlphaScreen L3MBTL1–H3K9me1 peptide binding; also: potency is read from the fitted curve at half-maximal effect; % is scaled to controls: 0 for no effect and ±100 for the full control effect; nearly all actives have a fitted effect of over 60% in size
#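 AlphaScreen proximity signal between nickel-chelate acceptor and streptavidin donor beads (final 10 ug/mL) reports binding of 50 nM L3MBTL1 to 75 nM biotin-H3 K9me1 peptide; complex incubated with compounds 30 min at room temperature; cefsulodin titration as control.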
# Sfp PPTase inh: blocks B. subtilis Sfp PPTase activity; Q9F4F7; Biochemical Sfp PPTase activity, qHTS; Potency, µM, inactives show largest response in the series, negative = inhibition, usual class: inhibitors; 3.5% of 310,000 active; AID 1490;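 also: the enzyme is Sfp with the accession as filed and its product quenches rhodamine fluorescence; potency is read from the fitted curve at half-maximal effect; 0% = enzyme reaction without inhibitor and -100% = no enzyme wells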
#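 Reaction rates are the 30-min fluorescence difference (ex 525, em 598 nm) in wells containing 15 nM Sfp, 5 uM rhodamine-CoA and 12.5 uM BHQ-2-YbbR at pH 7.6 with 10 mM MgCl2.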
# G9a inh: inhibitors of human histone lysine methyltransferase G9a; G9a H3K9 monomethylation, AlphaScreen, 2 h; 8.8% of 350,000 active; Q96KQ7; Potency, µM (series often up to 102 µM), for inactives: at the top dose activity, negative = inhibition, actives largely listed as inhibitors; also: potency is read from the fitted curve at half-maximal effect; % is scaled to controls: 0 for no effect and ±100 for the full control effect; nearly all actives have a fitted effect of over 75% in size
#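 AlphaScreen read-out: biotin-H3K9 peptide (500 nM) methylation by 20 nM enzyme with 20 uM SAM, 2 h at room temperature after 15 min compound preincubation; anti-monomethyl H3K9 antibody plus donor/acceptor beads, 10 min dark.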
# HP1b chromo inh: blocks HP1-beta chromodomain binding to methylated histone tails; Potency, µM (highest dose often 114 µM), for inactives: at the top dose activity change, negative = inhibition, actives largely listed as inhibitors; 0.56% of 390,000 active; P83916; AlphaScreen HP1-beta / biotin-H3K9me3 peptide binding; also: potency is read from the fitted curve at half-maximal effect; nearly all actives have a fitted effect of over 70% in size
#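 AlphaScreen: HP1-beta (50 nM) preformed 30 min with biotin-H3(1-18)K9me3 peptide (50 nM) in PBS pH 7.4, 0.01% Tween-20. Compound added for 30 min at RT, then streptavidin donor/nickel chelate acceptor beads (10 ug/mL) for 30 min.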
# Sfp inh conf: Sfp phosphopantetheinyl transferase inhibition, confirmation; shares compounds with Sfp PPTase inh; Sfp PPTase enzymatic assay, qHTS titration; Potency, µM (doses to about 114 µM), without a hit: at the highest dose activity change, negative = inhibition, actives largely listed as inhibitors; 79% of 380 active; AID 2701;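 also: potency is read from the fitted curve at half-maximal effect; plate controls were uninhibited Sfp reaction for no effect and no enzyme control for full effect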
# Sfp PPTase gel: Inhibits B. subtilis Sfp phosphopantetheinylation; shares compounds with Sfp PPTase inh; purified Sfp, gel-based phosphopantetheinylation read-out; Potency, µM, most hits filed as inhibitors; 20% of 210 active;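 active = potency below 100 µM; inconclusive = dose-dependent response but potency above 100 µM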;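 also: band intensities scaled against SCH202676 control wells before curve fitting; potency is an IC50 for inhibitors of Sfp transfer activity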
# * hit, by the source's call; i = inactive; ? = inconclusive; . = no result given; ! = not active in a repeat; [ ] = another dose, or the depositor's remark. Unless noted, calls follow the shape of the dose curve; as a rule, active = well fitted curve in the direction sought with a large enough effect; inconclusive = small, poorly fitted or top-dose-only effect, or another doubt; inactive = no such curve, though single readings can be large; an effect the other way counts as inactive or inconclusive.
SMILES,BAZ2B block,JMJD2A Tudor,L3MBTL1 block,Sfp PPTase inh,G9a inh,HP1b chromo inh,others
Cn1c(=O)oc2cc(S(=O)(=O)N3CCC(C(=O)N4CCN(c5ccccc5)CC4)CC3)ccc21,-7.6%,-19.3%,?,3.4%,-20.7%,24.1%,
CCOC(=O)Nc1ccc(NCc2ccc(F)cc2)nc1N,70.8µM*,56.2µM*,?,35.5µM*,1.19µM*,?,Sfp inh conf=14.8µM*
CSC(=S)NCc1c[nH]c2ccccc12,.,.,.,-18.6%,1.4%[59 µM],.,
CCN1CCN(C(=O)Cc2ccccc2OC)CC1,-24.9%,-7.7%,-17.4%,16.0%,-3.8%,33.6%,
CCOc1ccc(N)cc1,.,-26.6%,.,.,.,15.3%,
C=C(CC1(CNP(=O)(c2ccccc2)c2ccccc2)CC1)c1ccccc1,.,.,.,12.8%,.,.,
CCC(CC)NCc1c[nH]c2ccccc12,79.4µM*,22.4µM*,5.2%,-7.5%,14.1µM*,-29.6%,
Cc1oc(-c2ccc(Cl)cc2)nc1CN1C(=O)CN=C(c2ccccc2)c2ccccc21,-3.7%,5.0%,.,.,-35.8%[59 µM],-6.4%,
Cc1cccc(C(O)(C(=O)NNC(=O)CN2CCN(C)CC2)c2cccc(C)c2)c1,-3.2%,-9.3%,1.6%,5.3%,70.8µM*,10.6%,
COc1ccc(Br)cc1CNCCc1ccc2c(c1)OCO2,.,25.1µM*,.,.,.,?,
Cc1cc(C)cc(OCCOc2cccc(C=C3C(=O)NC(=O)NC3=O)c2)c1,-8.1%,59.8%,12.6%,50.1µM*,-22.0%,88.1%,
c1ccc2sc(C3(NCC4CC4)CCCCC3)cc2c1,.,.,.,12.8%,9.7%[59 µM],.,
N#CCn1c(CCl)nc2ccccc2c1=O,-13.5%,-16.4%,7.3%,9.0%,56.2µM*,18.6%,
O=C(COc1ccccc1)NCCc1cnc[nH]1,3.0%,-7.5%,.,13.3%,-13.4%,18.8%,
CCCCC1(CCO)C(=O)NC(=S)NC1=O,.,-12.4%,.,.,.,1.9%,
CN[C@@H](CC(C)C)C(=O)N[C@@H]1C(=O)N[C@H](CC(N)=O)C(=O)N[C@@H]2C(=O)N[C@H]3C(=O)N[C@H](C(=O)N[C@H](C(=O)O)c4cc(O)cc(O)c4-c4cc3ccc4O)[C@H](O)c3ccc(c(Cl)c3)Oc3cc2cc(c3O[C@H]2O[C@@H](CO)[C@@H](O)[C@@H](O)[C@@H]2O[C@@H]2C[C@](C)(N)[C@H](O)[C@H](C)O2)Oc2ccc(cc2Cl)[C@@H]1O,.,.,.,12.7%,-0.8%[12.7 µM],.,
Oc1ccc(C2=CCNCC2)cc1O,.,10µM*,.,.,.,?,
CCn1nc(/C=C/c2ccccc2)nc2c(=O)n(C)c(=O)nc1-2,-1.5%,-30.6%,5.9%,?,.,2.2%,
Oc1ccc2c3c1O[C@H]1c4c(c5ccccc5n4Cc4ccccc4)C[C@@]4(O)C(C2)N(CC2CC2)CC[C@]314,.,.,.,-16.7%,-39.5%[59 µM],.,
c1cncc(CNCCc2ccc3c(c2)OCO3)c1,-12.5%,-0.3%,.,-1.5%,.,45.8%,
CN1CCN(Cc2cc3c(cc2[N+](=O)[O-])OCO3)CC1,5.6%,-15.1%,2.0%,0.4%,.,22.0%,
S=c1[nH]c2ccccc2[nH]1,-11.7%,?,-3.4%,-1.7%,12.6µM*,-5.3%,
C[C@@H]1C[C@H]2OC(=O)C3(CO3)[C@H]2[C@H](O)[C@]2(C)C(=O)C3OC3[C@@H]12 (some centres not stated),6.2%,.,.,7.5%,11.0%[59 µM],.,
CC1CCCN(CC(=O)c2ccc(Cl)c(Cl)c2)C1 (configuration not stated),?,-6.2%,-0.8%,-5.2%,25.1µM*,65.3%,
Cc1ccc(/C=C2\C(=O)NC(=O)N(CC3CCCO3)C2=O)s1 (configuration not stated),?,-23.4%,-14.9%,?,?,27.0%,
SMILES,BAZ2B block,JMJD2A Tudor,L3MBTL1 block,Sfp PPTase inh,G9a inh,HP1b chromo inh,others
CC[C@@H]1/C=C/C=C/C[C@H](C)[C@@H](O)[C@](C)(O)C(=O)[C@H](C)[C@@H](O)[C@H](C)C(=O)[C@H](C)[C@@H](O)[C@H](C)/C=C/C(=O)O[C@H]2[C@@H](C)[C@@H](CC1)O[C@@]1(CC[C@@H](C)[C@@H](C[C@H](C)O)O1)[C@@H]2C,.,.,.,0.0006µM*,7.3%[59 µM],.,Sfp inh conf=0.4%;Sfp PPTase gel=i
CN1C(=O)/C(=C/c2cccn2-c2ccc3ccccc3c2)C(=O)NC1=S,44.7µM*,?,?,56.2µM*,?,-27.5%,
COc1ccc(C2N(c3cc(C)on3)C(=O)C3CCCN32)cc1 (configuration not stated),-27.8%,?,0.4%,-17.4%,35.5µM*,-2.5%,
Clc1ccc(COC(Cn2ccnc2)c2ccc(Cl)cc2Cl)c(Cl)c1 (configuration not stated),22.4µM*,39.8µM*,-24.2%,35.5µM*!,-41.0%[2.33 µM],-16.2%,Sfp inh conf=?
O=C1NC(=O)N(c2ccc3c(c2)OCO3)C(=O)/C1=C\c1ccsc1,-9.7%,6.0%,.,35.5µM*,.,49.0%,
CN1C(=O)C(=Cc2ccc(SC3CCCCC3)o2)C(=O)N(C)C1=O,56.2µM*,?,.,56.2µM*,12.6µM*,?,
COc1cc(OC)cc(C(=O)Nc2ccc(Br)cc2C(=O)c2ccccc2)c1,-3.4%,-20.5%,-6.6%,35.5µM*,16.9%[59 µM],10.5%,
CN(C)C1C(=O)C(C(N)=O)C(=O)C2(O)C(=O)C3C(=O)c4c(O)cccc4C(C)(O)C3C(O)C12 (configuration not stated),.,.,.,7.94µM*,3.55µM*,.,Sfp inh conf=?
Cc1ccc(/C=C2\C(=O)NC(=S)N(c3ccc(F)cc3)C2=O)o1,56.2µM*,50.1µM*,15.8µM*,44.7µM*,3.98µM*,-17.5%,
